For one sequence, binding signal results are on record in article PMC7862700, “An all-to-all approach to the identification of sequence-specific readers for epigenetic DNA modifications on cytosine”.

What all share (assay): DAPPL (digital affinity profiling via proximity ligation, sequencing); 10 mM Tris-HCl pH 7.5, 50 mM NaCl, 1 mM DTT, 4% glycerol, room temperature, 30 min; GST-TFs on glutathione beads, 16-mer random dsDNA library, 0.1% formaldehyde crosslink after washing; high values mean tight binding
One test deals with T1, FEV (Homo sapiens, UniProt Q99581 1-238).
T1 sequence: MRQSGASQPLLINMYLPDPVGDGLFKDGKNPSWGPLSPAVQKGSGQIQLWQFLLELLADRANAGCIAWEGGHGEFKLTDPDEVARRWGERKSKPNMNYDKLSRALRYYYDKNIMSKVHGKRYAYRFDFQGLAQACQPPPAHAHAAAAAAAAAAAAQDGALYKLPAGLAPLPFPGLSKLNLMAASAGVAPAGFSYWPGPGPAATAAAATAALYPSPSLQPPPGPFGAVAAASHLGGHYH
To be noted: protein: recombinant; tags: N-terminal GST; dsDNA, one strand shown. In outline: (§1)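 Pools were built from human transcription factors expressed in yeast as GST fusions, captured on glutathione beads and DNA-barcoded, along with a tag-only sample. Incubation with 200 nmole of a 16-mer random double-stranded DNA library lasted 30 min at room temperature in Tris/NaCl/DTT/glycerol buffer, and was followed by washing, 0.1% formaldehyde crosslinking, proximity ligation, PCR amplification and Illumina NextSeq500 sequencing. Binding signal is the quotient of each hexamer's read frequency for a factor and its frequency for the tag-only sample.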

Another test addresses ETV5 (Homo sapiens, UniProt P41161 1-510). To be noted: protein: recombinant; tags: N-terminal GST; dsDNA, one strand shown. In outline:
as §1

For another test, the target named is HSF1 (Homo sapiens, UniProt Q00613 1-529). The following applies: protein: recombinant; tags: N-terminal GST; chain copies: 3; dsDNA, one strand shown. The method, boiled down: as §1
The next test addresses T2, SPIC (Homo sapiens, UniProt Q8N5J4 1-248).
T2 sequence: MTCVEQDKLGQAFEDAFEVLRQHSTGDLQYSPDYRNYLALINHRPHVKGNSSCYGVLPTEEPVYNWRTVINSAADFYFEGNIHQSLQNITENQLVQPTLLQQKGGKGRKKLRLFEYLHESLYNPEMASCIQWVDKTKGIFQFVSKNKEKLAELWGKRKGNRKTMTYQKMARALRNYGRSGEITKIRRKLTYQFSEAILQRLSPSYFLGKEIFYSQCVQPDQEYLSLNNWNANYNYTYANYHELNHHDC
To be noted: protein: recombinant; tags: N-terminal GST; dsDNA, one strand shown. In outline: as §1

For the next test, the target named is ELF4 (Homo sapiens, UniProt Q99607 1-663). To be noted: protein: recombinant; tags: N-terminal GST; dsDNA, one strand shown. In outline: as §1
In the next test the target is T3, ELK4 (Homo sapiens, UniProt P28324-2 1-405).
T3 sequence: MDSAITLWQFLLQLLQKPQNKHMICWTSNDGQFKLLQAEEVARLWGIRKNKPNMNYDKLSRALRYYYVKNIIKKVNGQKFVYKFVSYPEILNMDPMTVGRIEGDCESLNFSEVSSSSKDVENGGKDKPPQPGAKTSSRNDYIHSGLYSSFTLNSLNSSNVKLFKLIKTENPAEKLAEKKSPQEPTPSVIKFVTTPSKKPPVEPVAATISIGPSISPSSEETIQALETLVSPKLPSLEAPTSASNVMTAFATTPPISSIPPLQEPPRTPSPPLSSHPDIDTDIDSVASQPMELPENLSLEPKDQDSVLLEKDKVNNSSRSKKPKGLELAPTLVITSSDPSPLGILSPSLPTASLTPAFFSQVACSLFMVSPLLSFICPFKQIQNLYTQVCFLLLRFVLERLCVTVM
To be noted: protein: recombinant; tags: N-terminal GST; dsDNA, one strand shown. The method, boiled down: as §1

Another test addresses T4, ETV2 (Homo sapiens, UniProt O00321 1-342).
T4 sequence: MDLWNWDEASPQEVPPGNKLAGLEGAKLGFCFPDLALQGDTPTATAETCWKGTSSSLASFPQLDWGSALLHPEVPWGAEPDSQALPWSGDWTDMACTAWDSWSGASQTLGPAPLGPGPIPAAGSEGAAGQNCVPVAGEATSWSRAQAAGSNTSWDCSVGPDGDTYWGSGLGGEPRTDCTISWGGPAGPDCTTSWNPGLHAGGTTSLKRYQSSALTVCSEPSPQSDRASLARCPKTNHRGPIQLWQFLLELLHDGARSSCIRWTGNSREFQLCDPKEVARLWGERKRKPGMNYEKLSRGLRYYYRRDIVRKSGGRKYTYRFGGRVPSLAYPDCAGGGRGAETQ
The following applies: protein: recombinant; tags: N-terminal GST; dsDNA, one strand shown. In outline:
as §1

Another test addresses T5, ELF3 (Homo sapiens, UniProt P78545 1-371).
T5 sequence: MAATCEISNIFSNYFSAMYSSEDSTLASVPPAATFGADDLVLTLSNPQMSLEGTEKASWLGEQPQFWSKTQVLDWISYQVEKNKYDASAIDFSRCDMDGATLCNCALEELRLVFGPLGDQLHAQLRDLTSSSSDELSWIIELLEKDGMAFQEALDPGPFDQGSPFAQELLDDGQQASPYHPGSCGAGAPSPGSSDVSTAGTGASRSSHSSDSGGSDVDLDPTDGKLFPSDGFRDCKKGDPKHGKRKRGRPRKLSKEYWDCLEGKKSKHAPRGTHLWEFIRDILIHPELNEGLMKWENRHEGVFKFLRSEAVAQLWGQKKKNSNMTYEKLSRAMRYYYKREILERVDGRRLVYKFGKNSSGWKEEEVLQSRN
The following applies: protein: recombinant; tags: N-terminal GST; dsDNA, one strand shown. In outline:
as §1

A further test addresses CRX (Homo sapiens, UniProt O43186 1-299). The following applies: protein: recombinant; tags: N-terminal GST; dsDNA, one strand shown. The method, boiled down:
as §1

The next test addresses ETV1 (Homo sapiens, UniProt P50549 1-477). The following applies: protein: recombinant; tags: N-terminal GST; dsDNA, one strand shown. In outline: as §1
The next test concerns the target T6, ERF (Homo sapiens, UniProt P50548 1-548).
T6 sequence: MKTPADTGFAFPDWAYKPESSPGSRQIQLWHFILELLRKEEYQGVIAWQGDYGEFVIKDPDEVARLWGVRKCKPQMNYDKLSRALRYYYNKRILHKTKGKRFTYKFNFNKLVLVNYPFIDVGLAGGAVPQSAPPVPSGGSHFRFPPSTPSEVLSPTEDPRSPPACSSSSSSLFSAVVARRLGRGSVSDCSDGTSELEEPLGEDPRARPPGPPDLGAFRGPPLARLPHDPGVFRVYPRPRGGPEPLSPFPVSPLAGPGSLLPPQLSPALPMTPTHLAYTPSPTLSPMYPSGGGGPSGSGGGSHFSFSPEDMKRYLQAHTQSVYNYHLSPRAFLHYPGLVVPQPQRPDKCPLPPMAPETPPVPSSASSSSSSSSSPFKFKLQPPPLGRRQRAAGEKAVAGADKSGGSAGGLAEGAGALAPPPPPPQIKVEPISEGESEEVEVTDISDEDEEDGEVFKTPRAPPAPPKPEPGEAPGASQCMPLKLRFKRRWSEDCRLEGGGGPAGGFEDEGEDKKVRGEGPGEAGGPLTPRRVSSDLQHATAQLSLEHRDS
The following applies: protein: recombinant; tags: N-terminal GST; dsDNA, one strand shown. The method, boiled down: as §1

The next test has as its target T7, ETV3L (Homo sapiens, UniProt Q6ZN32 1-361).
T7 sequence: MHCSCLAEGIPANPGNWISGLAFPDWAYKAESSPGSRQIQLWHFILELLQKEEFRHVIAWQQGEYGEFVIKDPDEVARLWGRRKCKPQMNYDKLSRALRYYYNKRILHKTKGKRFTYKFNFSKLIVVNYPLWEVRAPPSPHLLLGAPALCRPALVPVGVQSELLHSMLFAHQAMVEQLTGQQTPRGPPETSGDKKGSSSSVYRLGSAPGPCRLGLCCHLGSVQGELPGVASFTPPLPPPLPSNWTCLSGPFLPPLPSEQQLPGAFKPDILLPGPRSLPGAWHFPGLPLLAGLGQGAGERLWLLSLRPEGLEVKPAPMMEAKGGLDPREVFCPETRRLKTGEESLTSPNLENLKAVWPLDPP
The following applies: protein: recombinant; tags: N-terminal GST; dsDNA, one strand shown. In outline: as §1

The next test deals with T8, ETS2 (Homo sapiens, UniProt P15036 1-469).
T8 sequence: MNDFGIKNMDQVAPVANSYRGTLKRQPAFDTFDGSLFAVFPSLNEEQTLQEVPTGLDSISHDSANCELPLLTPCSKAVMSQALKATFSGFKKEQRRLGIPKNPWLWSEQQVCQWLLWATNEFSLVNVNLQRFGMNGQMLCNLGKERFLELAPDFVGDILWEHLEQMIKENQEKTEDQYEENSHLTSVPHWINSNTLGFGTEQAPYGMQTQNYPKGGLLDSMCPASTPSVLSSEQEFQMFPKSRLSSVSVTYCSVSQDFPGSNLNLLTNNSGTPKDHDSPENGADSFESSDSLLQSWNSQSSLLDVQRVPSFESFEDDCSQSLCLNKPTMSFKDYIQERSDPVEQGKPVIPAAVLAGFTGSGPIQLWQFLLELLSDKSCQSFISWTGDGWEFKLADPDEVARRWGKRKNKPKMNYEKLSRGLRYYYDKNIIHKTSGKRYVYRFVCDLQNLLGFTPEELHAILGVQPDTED
The following applies: protein: recombinant; tags: N-terminal GST; dsDNA, one strand shown. In outline:
as §1

The next test has as its target T9, SPDEF (Homo sapiens, UniProt O95238 1-335).
T9 sequence: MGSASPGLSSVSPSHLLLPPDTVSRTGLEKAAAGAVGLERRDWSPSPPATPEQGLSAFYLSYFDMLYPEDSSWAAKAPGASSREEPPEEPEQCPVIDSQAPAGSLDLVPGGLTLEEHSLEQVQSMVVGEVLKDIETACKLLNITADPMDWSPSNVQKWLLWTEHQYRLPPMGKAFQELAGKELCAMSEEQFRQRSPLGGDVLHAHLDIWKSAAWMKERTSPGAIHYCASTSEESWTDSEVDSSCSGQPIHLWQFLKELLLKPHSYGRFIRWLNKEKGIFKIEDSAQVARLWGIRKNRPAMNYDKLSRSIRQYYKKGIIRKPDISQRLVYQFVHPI
The following applies: protein: recombinant; tags: N-terminal GST; dsDNA, one strand shown. The method, boiled down: as §1

For a further test, the target named is T10, ETV7 (Homo sapiens, UniProt Q9Y603 1-341).
T10 sequence: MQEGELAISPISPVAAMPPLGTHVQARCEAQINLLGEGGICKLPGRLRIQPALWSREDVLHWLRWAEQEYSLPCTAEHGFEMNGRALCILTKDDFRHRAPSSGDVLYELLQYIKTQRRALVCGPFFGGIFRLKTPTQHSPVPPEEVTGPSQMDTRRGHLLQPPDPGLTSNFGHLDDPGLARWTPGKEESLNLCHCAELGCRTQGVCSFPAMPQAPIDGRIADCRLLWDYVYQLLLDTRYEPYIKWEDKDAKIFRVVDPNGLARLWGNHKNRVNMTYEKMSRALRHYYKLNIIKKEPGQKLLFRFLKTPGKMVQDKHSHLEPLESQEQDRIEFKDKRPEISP
The following applies: protein: recombinant; tags: N-terminal GST; dsDNA, one strand shown. The method, boiled down:
as §1

Another test addresses T11, ELF5 (Homo sapiens, UniProt Q9UKW6-2 1-255).
T11 sequence: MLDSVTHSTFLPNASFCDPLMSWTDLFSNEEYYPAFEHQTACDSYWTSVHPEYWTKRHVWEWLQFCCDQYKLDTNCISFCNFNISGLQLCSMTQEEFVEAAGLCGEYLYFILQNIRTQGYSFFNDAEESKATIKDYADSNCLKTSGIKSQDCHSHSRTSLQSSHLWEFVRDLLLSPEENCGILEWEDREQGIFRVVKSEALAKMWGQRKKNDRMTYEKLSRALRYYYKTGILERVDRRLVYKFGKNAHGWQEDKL
To be noted: protein: recombinant; tags: N-terminal GST; dsDNA, one strand shown. The method, boiled down: as §1

The target of the next test is T12, ETV3 (Homo sapiens, UniProt P41162-2 1-143).
T12 sequence: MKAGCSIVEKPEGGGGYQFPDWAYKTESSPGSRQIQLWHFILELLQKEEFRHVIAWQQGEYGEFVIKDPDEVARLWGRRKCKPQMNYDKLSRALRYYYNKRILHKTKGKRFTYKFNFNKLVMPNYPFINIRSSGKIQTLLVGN
The following applies: protein: recombinant; tags: N-terminal GST; dsDNA, one strand shown. In outline: as §1

The next test concerns the target ETV6 (Homo sapiens, UniProt P41212 1-452). The following applies: protein: recombinant; tags: N-terminal GST; dsDNA, one strand shown. In outline: as §1

Sequence of CRX (O43186 whole entry): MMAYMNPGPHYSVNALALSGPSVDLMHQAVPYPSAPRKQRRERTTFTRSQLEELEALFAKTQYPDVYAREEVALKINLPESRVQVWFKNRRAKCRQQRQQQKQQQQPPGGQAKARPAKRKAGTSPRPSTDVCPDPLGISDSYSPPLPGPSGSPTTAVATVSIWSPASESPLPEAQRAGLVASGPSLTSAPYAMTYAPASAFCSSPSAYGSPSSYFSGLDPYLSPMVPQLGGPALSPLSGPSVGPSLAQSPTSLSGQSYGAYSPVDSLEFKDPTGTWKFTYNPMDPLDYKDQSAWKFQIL
Sequence of ETV1 (P50549 whole entry): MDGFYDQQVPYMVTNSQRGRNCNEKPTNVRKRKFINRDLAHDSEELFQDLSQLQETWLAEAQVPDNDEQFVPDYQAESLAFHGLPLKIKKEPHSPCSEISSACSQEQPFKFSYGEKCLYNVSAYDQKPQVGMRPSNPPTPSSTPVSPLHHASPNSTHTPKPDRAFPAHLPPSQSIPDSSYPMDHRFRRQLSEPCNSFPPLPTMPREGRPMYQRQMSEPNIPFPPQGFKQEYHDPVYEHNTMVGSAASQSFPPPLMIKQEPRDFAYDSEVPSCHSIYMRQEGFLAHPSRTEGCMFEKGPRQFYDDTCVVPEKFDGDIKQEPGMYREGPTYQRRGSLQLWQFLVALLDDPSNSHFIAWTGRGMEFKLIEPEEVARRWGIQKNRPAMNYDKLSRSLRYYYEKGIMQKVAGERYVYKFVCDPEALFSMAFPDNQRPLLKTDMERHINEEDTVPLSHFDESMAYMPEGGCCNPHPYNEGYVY
Sequence of ELF4 (Q99607 whole entry): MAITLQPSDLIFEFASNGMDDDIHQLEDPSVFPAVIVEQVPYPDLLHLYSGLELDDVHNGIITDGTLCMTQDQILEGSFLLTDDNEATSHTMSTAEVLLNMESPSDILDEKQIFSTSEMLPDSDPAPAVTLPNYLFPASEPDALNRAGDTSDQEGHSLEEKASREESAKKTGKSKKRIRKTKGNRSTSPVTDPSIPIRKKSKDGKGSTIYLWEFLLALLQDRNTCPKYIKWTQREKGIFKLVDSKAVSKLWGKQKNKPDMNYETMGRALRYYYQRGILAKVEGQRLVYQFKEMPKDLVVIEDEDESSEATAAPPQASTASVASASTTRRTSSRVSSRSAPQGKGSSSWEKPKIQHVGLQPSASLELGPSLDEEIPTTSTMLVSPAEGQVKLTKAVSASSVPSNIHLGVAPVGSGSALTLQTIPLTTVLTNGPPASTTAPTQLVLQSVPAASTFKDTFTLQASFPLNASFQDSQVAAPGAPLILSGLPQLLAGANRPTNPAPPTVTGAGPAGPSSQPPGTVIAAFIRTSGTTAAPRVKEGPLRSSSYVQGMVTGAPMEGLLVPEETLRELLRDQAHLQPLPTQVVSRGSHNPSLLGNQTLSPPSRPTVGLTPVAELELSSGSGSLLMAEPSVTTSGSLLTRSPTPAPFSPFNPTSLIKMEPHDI
Sequence of ETV6 (P41212 whole entry): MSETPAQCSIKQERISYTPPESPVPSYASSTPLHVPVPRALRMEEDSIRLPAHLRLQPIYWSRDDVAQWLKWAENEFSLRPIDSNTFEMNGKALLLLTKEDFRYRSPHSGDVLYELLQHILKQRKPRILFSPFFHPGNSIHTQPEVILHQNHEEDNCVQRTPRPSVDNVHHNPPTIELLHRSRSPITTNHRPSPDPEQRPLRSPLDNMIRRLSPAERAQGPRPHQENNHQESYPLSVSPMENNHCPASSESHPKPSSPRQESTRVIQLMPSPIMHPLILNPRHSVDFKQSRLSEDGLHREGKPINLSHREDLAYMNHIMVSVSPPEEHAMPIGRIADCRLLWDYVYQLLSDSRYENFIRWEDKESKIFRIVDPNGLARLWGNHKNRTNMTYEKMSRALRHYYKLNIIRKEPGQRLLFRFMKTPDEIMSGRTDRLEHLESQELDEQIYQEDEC
Sequence of HSF1 (Q00613 whole entry): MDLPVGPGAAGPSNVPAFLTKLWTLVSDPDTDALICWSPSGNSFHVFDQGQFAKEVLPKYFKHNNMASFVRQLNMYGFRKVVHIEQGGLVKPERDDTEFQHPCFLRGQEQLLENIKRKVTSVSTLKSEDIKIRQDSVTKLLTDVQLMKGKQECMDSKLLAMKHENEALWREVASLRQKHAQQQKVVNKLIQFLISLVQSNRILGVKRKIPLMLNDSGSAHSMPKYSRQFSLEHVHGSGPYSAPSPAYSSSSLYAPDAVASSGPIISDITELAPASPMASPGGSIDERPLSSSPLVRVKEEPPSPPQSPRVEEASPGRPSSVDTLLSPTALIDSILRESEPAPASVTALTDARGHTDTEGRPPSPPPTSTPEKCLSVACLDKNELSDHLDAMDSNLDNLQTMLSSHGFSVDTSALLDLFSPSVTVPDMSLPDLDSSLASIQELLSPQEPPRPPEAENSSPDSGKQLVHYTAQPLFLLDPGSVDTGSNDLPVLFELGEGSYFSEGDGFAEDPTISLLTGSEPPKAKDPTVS
Sequence of ETV5 (P41161 whole entry): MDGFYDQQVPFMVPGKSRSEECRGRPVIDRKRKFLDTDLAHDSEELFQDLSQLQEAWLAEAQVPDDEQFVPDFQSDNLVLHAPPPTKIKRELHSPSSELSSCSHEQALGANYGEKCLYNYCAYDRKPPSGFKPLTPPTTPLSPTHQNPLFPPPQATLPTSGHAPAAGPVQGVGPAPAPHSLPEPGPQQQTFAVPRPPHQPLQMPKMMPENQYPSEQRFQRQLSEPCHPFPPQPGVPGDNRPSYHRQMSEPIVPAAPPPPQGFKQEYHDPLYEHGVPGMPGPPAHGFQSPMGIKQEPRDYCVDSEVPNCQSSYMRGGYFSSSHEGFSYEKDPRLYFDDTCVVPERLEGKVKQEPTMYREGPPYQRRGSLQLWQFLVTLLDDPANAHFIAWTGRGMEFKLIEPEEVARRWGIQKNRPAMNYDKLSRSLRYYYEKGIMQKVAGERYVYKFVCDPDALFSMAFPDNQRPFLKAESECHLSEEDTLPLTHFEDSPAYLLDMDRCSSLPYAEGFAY

In the case of TCCTAC, the binding signal was 1.4 fold enrichment (6-mer frequency, TF over GST control) with FEV; 1.51 fold enrichment (6-mer frequency, TF over GST control) in the test with ETV5; 1.21 fold enrichment (6-mer frequency, TF over GST control) with HSF1; 1.54 fold enrichment (6-mer frequency, TF over GST control) with SPIC; 1.41 fold enrichment (6-mer frequency, TF over GST control) in the test with ELF4; 1.29 fold enrichment (6-mer frequency, TF over GST control) with ELK4. Moreover, the binding signal with ETV2 is 1.59 fold enrichment (6-mer frequency, TF over GST control); in the test with ELF3 it was 1.16 fold enrichment (6-mer frequency, TF over GST control); in the test with CRX, 1.31 fold enrichment (6-mer frequency, TF over GST control); with ETV1 it was 1.39 fold enrichment (6-mer frequency, TF over GST control); with ERF, 1.5 fold enrichment (6-mer frequency, TF over GST control); with ETV3L, 1.52 fold enrichment (6-mer frequency, TF over GST control). Moreover, the binding signal in the test with ETS2 was 1.48 fold enrichment (6-mer frequency, TF over GST control); with SPDEF, 1.43 fold enrichment (6-mer frequency, TF over GST control); in the test with ETV7 it was 1.39 fold enrichment (6-mer frequency, TF over GST control); with ELF5, 1.79 fold enrichment (6-mer frequency, TF over GST control); with ETV3, 1.48 fold enrichment (6-mer frequency, TF over GST control); with ETV6, 1.47 fold enrichment (6-mer frequency, TF over GST control).
